Shown are actives, neighbours in structure and some others; about 2.7% of the full set was active somewhere.
pAkt inh = inhibitors of Akt phosphorylation; Neuro2A IGF-stimulated pAkt S473 HTRF, 20 min; active compounds read low; AID 651550; activity change, % for hits at 50 µM; 360,000 tested, 0.32% active; in the data active means activity change below about -80%; inconclusive means mostly about -51% to -80%; further: on the % scale 0 is the no-effect control and ±100 the full control effect
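Single-point screen (50 µM final compound) in Neuro2A cells stimulated 20 min with 6 nM IGF at 37 deg C. After lysis, Ser473-phosphorylated Akt read by HTRF (ex 330 nm, em 615/665 nm) as the 665/615 ratio.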
gsp antag = antagonizes gsp, the McCune-Albright syndrome mutation; gsp-mutant cells, cAMP HTRF, 30 min; Potency, µM (series often up to 76.9 µM), for inactives: top-dose activity change, negative = inhibition, actives largely listed as inhibitors; 340,000 tested, 0.4% active; AID 624288; calls by dose curve; cell line not stated here;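 further: intracellular cAMP measured with PDE inhibitor Ro 20-1724 present during compound exposure; potency means the concentration at half of the fitted maximal effect; on the % scale 0 is the no-effect control and ±100 the full control effect; nearly all actives have a fitted effect of over 65% in size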
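HTRF cAMP read-out (cAMP-d2 plus anti-cAMP antibody-K in lysis buffer, 30 min RT). Before lysis, cells are exposed to compounds with […] for 30 min at 37C in DPBS containing Ca/Mg, BSA and Tween 20.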
RXFP1 ag = RXFP1 (human) receptor agonism; 370,000 tested, 0.3% active; HEK293T-RXFP1 cAMP TR-FRET, 30 min; response scale: percent of porcine relaxin response, buffer zero; Potency, µM (top dose mostly 57.5 µM), inactives show at the highest dose activation, actives largely listed as activators; AID 2676; Q9HBX9; active means well fitted activation curve with a large enough effect; inconclusive means small, poorly fitted or top-dose-only effect; further: potency means the concentration at half of the fitted maximal effect; on the % scale 0 is the no-effect control and ±100 the full control effect; nearly all actives have a fitted effect of over 60% in size
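HEK293 cells stably expressing RXFP1, treated 30 min at 37C with compounds plus PDE4 inhibitor Ro 20174; cAMP measured by HTRF TR-FRET. Normalized to buffer and 29 nM porcine relaxin; EC50 by Hill fit.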
gsp ag = agonists of gsp mutant (McCune-Albright syndrome). gsp mutant cells, cAMP HTRF, 30 min. Potency, µM (highest dose often 76.9 µM), without a hit: at the highest dose activation (cAMP increase), most hits filed as activators. 340,000 tested, 0.13% active; active means well fitted activation curve with a large enough effect; inconclusive means small, poorly fitted or top-dose-only effect, or another doubt; inactive means no such curve, though single readings can be large or run the other way; cell line not stated here;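 further: phosphodiesterase inhibitor Ro 20-1724 added with compounds to block cAMP breakdown; potency means the concentration at half of the fitted maximal effect; nearly all actives have a fitted effect of over 60% in size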
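Cells stably selected in G418 were plated at 2000/well, grown 16-24 hr, then given compounds in DMSO with the PDE inhibitor […] (300 uM solution added) for 30 min at 37C; cAMP was read by HTRF.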
ClpP mod = qHTS Assay for Activators of ClpP; purified B. subtilis ClpP, FRET peptide cleavage, 20 min; Potency, µM (top dose mostly 57.5 µM), without a hit: top-dose activity change, negative = active; 340,000 tested, 1.9% active; AID 651965, 2013; active means well fitted falling curve with a large enough effect; inconclusive means small, poorly fitted or top-dose-only effect; inactive means no such curve, though single readings can be large or run the other way; further: potency means the concentration at half of the fitted maximal effect; the source files actives as falling curves though it sought activators and does not explain the sign; nearly all actives have a fitted effect of over 65% in size
Target sequence (P80244 whole entry, looked up): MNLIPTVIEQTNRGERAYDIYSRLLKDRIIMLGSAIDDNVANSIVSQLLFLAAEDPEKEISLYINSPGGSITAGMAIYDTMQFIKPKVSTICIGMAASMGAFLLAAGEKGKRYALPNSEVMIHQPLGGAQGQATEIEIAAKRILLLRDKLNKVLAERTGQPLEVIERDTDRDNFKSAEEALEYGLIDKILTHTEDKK
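FRET quenching reversal measured ClpP activation: 10 microg/mL B. subtilis ClpP at pH 8 with the FRET-FV decapeptide, read at 430 nm after 320 nm excitation. The 20-min minus 0-min signal was scaled between DMSO/no-enzyme wells and ADEP (5.8 microM final).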
RXFP1 antagonist = RXFP1 (human) relaxin receptor antagonism | Q9HBX9 | HEK293-RXFP1, relaxin-stimulated cAMP HTRF, 30 min; active compounds read low | activity change, negative = inhibition, % at 57.5 µM | 350,000 tested, 0.59% active;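 active means activity change of -60% or lower, but not beyond a set lower limit; inconclusive means change between -60% and -40%, or beyond the set limit; inactive means change above -40%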; further: on the % scale 0 is the no-effect control and ±100 the full control effect
Active calls of the source: *; i = inactive; ? = inconclusive; . = no result shown; [ ] = dose if it differs, or a comment.

SMILES	pAkt inh	gsp antag	RXFP1 ag	gsp ag	ClpP mod	RXFP1 antagonist
COc1cc(CCNC(=O)c2ccc3c(c2)c(C)c(C)n3Cc2cccc(C)c2)cc(OC)c1OC	.	.	-0.5%	.	-17.3%	-18.1
CCN(CC)Cc1cc(Nc2ccnc3cc(Cl)ccc23)ccc1O	i	-0.1%	0.5%	.	-2.4%	.
O=C(NCCC1=CCCCC1)C(c1ccccc1)c1ccccc1	-117.1%*	-5.0%	3.7%	-20.8%	0.2%	-11.0
COC(=O)c1cc(OC)c(OC)cc1NC(=O)c1ccc2c(c1)CCN2S(C)(=O)=O	.	.	-0.2%	.	-12.5%	6.3
COc1ccccc1-c1sc2ccccc2c1-c1ccc(OCCN2CCCCC2)cc1	i	9.0%	.	.	31.6µM*	.
N#Cc1cccc(S(=O)(=O)N2CCN(c3nc(-c4cccs4)nc4ccccc34)CC2)c1	.	.	.	.	4.6%	.
COC(=O)c1ccccc1NC(=O)Cc1nc(-c2ccc(OC)cc2)no1	.	.	-1.2%	.	28.2µM*	2.9
COc1ccc(-c2ncccc2OC(=O)C23CC4CC(CC(C4)C2)C3)cc1	i	-21.9%	6.9%	2.2%	25.1µM*	-17.3
CC(C)(C)c1cc(NC(=O)CSc2nnc(NCc3ccccc3)s2)n(-c2ccccc2)n1	i	?	-0.1%	-72.2%	-0.1%	-10.2
Clc1ccc[n+](CCCCC[n+]2cccc(Cl)c2)c1	.	.	.	.	-14.9%	.
O=c1oc2cc(OCc3ccc([N+](=O)[O-])cc3)ccc2c2c1CCCC2	i	-5.2%	1.7%	-19.9%	-6.6%	-5.1
CCC(C)Nc1nc(Cl)nc(NCCOc2ccccc2)n1 (configuration not stated)	i	12.8%	2.0%	18.0%[15.4 µM]	28.2µM*	-8.1
CC(C)Cn1c(N)c(C(=O)COC(=O)c2cnc(Cl)c(Cl)c2)c(=O)n(C)c1=O	i	35.5µM*	0.4%	-39.9%	0.8%	-36.5
O=C(O)c1ccc(COc2ccc3c4c(c(=O)oc3c2)CCC4)o1	i	-18.9%	2.8%	18.0%	2.51µM*	1.4
COc1cc(Cl)c(NC(=O)c2cc(S(=O)(=O)N3CCCCC3)c[nH]2)c(OC)c1	.	.	-0.3%	.	53.4%	5.5
Cc1ccc(NC(=O)Cn2c(=O)c(C)nc3ccccc32)cc1	i	9.9%	-0.5%	0.8%[15.4 µM]	0.5%	-5.2
CC(C)NC(=O)c1cnc2sc(N3CCCCCC3)nn2c1=O	.	.	0.4%	.	15.8µM*	-26.4
Cc1ccc(OCC(=O)N2CCN(C(=O)c3ccco3)CC2)cc1	i	12.5%	0.1%	8.9%[15.4 µM]	0.6%	-21.0
COc1ccc(C(=O)Oc2ccc(Br)cc2C(=S)N2CCOCC2)cc1	i	-17.2%	1.7%	2.9%	.	-67.2*
O=[N+]([O-])c1ccc2[nH]ccc2c1	.	.	.	.	-0.2%	.
Nc1ccc2cccnc2c1	.	.	.	.	-6.8%	.
O=C(CSc1ncc(-c2ccccc2)[nH]1)Nc1cccc(C(F)(F)F)c1	.	.	3.6%	.	-5.2%	-12.3
Cc1c(C)n(Cc2ccc(F)cc2)c2ccc(C(=O)Nc3ccc(Cl)cc3)cc12	.	.	-3.0%	.	31.6µM*	-28.4
CC(C)CC1=C/C(=C/c2ccc(-c3ccccc3)o2)C(=O)O1	i	-9.6%	-0.1%	?	25.1µM*	9.4
Cc1[nH]c(=S)c(C#N)c(C)c1CC(=O)c1ccc(Br)cc1	i	-13.9%	6.7%	-47.8%	0.2%	-70.2*
SMILES	pAkt inh	gsp antag	RXFP1 ag	gsp ag	ClpP mod	RXFP1 antagonist
O=C(O)c1cc2cc(OCc3ccccc3)ccc2[nH]1	i	-8.2%	0.7%	-56.9%	28.2µM*	-8.3
CCc1nnc(NC(=O)c2ccc3c(=O)n4c(nc3c2)CCC4)s1	i	.	.	2.8%	-1.6%	-5.7
COc1ccccc1CNC(=O)c1cnc2sc(N3CCCCCC3)nn2c1=O	.	.	3.1%	.	14.1µM*	-17.3
O=C(NCCc1ccccc1Cl)c1ccc2c(c1)nc1n2CCOC1	.	.	4.1%	.	-0.2%	-7.6
Cc1ccc(C(C)C)c(OCC(=O)Nc2ccc3c(c2)nc(CCN2CCCCC2)n3C)c1	i	4.5%	4.8%	?	-2.2%	-60.6*
CCCn1c(Cc2ccccc2)nnc1SC(C)C(=O)NC1CC1 (configuration not stated)	i	13.6%	1.2%	20.3%	0.6%	5.3
CCOc1ccc(NCc2nc3ccccc3n2CCOc2ccccc2)cc1	i	-26.4%	0.4%	-54.2%	-9.6%	-3.9
CCN(CC)C(=O)C1CCCN(C/C(C)=C/c2ccccc2)C1 (configuration not stated)	i	-0.5%	0.4%	10.9%	-0.9%	12.6
CNc1ccccc1C(=O)OCC(=O)Nc1ccc2c(c1)OCO2	i	3.7%	2.5%	-4.8%[15.4 µM]	28.2µM*	-7.3
CCC(=O)NC(c1ccc(Cl)cc1Cl)c1ccc2cccnc2c1O (configuration not stated)	i	-9.1%	0.5%	10.0%	.	-97.7*
COc1ccc(-c2cc(C(=O)N3CCN(c4ncccn4)CC3)c3ccccc3n2)c(OC)c1	i	-18.3%	0.2%	14.6%	?	-1.2
CC(NCc1ccccc1Cl)C(=O)Nc1ccc(C#N)cc1 (configuration not stated)	i	-1.4%	0.2%	-0.4%[15.4 µM]	.	-12.9
CC(=O)N1CCC(C(=O)Nc2nnc(C(C)C)s2)CC1	.	.	.	.	-1.8%	.
CC1CCN(S(=O)(=O)c2ccc(NC(=O)C3CSC4(C)CCC(=O)N34)cc2)CC1 (configuration not stated)	i	5.7%	0.3%	-42.1%	28.2µM*	-7.8
COc1ccc(-c2noc(CCC(=O)N3CCN(c4cccc(OC)c4)CC3)n2)cc1	i	44.7µM*	.	.	2.1%	.
O=C(CCCCn1c(=O)[nH]c2ccsc2c1=O)N1CCN(c2cccc(C(F)(F)F)c2)CC1	.	.	1.3%	.	-1.8%	.
Cc1cccc(NC(=O)c2cc(-c3ccco3)nc3ccccc23)n1	i	-10.0%	4.2%	-5.9%	22.4µM*	.
CCOC(=O)C(=O)N(C)c1c(CC)nc2c(OCc3cccc(Cl)c3)cccn12	i	.	.	.	0.0%	.
COC(=O)c1cc2c(cc1NC(=O)c1cnn(-c3ccccc3)c1-n1cccc1)OCO2	.	.	0.8%	.	-6.3%	.
